Seven compounds from PubChem BioAssay (NCATS) can be followed below.

Results filed as inconclusive are left out. The source made the active and inactive calls. Calls come from the whole dose curve; as a rule, active = well fitted curve in the direction sought with a large enough effect; inconclusive = small, poorly fitted or top-dose-only effect, or another doubt; inactive = no such curve, though single readings can be large; an effect the other way counts as inactive or inconclusive.

Assay [1] can be described thus: qHTS Screen of the MIPE 4.0 Collection Against Ewings Sarcoma (TC71) (AID 1259253). Note: nearly all actives have a fitted effect of over 40% in size. Note: potency is the fitted concentration of half-maximal effect. A digest of the protocol:
(§1)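 Cells plated in serum-containing RPMI (5% FBS) and treated with compound dilutions for 48 h. Readout luminescent viability; normalization relied on vehicle (no inhibition) and media-only columns (full inhibition).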
In general terms: In qHTS, concentration-response curves come from the screen itself.

Assay [2] in a line: qHTS Screen of the MIPE 4.0 Collection Against Ewings Sarcoma (EW8) (AID 1259255). Note: nearly all actives have a fitted effect of over 35% in size. Note: potency is the fitted concentration of half-maximal effect. A digest of the protocol:
as §1

Assay [3] is described as follows: qHTS Screen of the MIPE 4.0 Collection Against Ewings Sarcoma (TC32) (AID 1259256). Note: nearly all actives have a fitted effect of over 45% in size. Note: potency is the fitted concentration of half-maximal effect. A digest of the protocol:
as §1

A short description of assay [4]: P-glycoprotein substrates identified in KB-8-5-11 adenocarcinoma cell line, qHTS therapeutic library screen (AID 1346987). Note: nearly all actives have a fitted effect of over 65% in size. Note: potency is the fitted concentration of half-maximal effect. Put shortly:
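P-gp-mediated resistance screen: KB-8-5-11 cells treated 72 h with compounds in dose-response. CellTiter-Glo viability.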

Assay [5] is described as follows: NS1 protein of Zika virus - qHTS assay to identify small molecule inhibitors in human HEK 293 cells (AID 1347053). Note: nearly all actives have a fitted effect of over 55% in size. Note: potency is the fitted concentration of half-maximal effect. A digest of the protocol: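 HEK 293 cells, seeded 20 h at 37 C, were pretreated with compound 1 h, then infected with ZIKV MR766 (MOI = 0.5) for 24 h. NS1 was read by TR-FRET with two anti-NS1 antibodies, normalized to uninfected and infected wells.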

The nature of assay [6]: Identifying Small Molecule Inhibitors of Pancreatic Cancer Stem Cells (A2780, Spheroid) (AID 1259357).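 Note: compound exposure lasted 48 h before the ATP luminescence read.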 The settings on record: Potency: A2780 spheroid viability. A digest of the protocol: (§2)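 Cytotoxicity read by CellTiter-Glo luminescence after 48 h compound exposure at 37C; percent activity scaled between DMSO-treated cells and cell-free wells. Spheroid formats used cells pre-formed 14 days in stem cell media on hydrogel.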

The nature of assay [7]: Identifying Small Molecule Inhibitors of Pancreatic Cancer Stem Cells (A278, Adherent) (AID 1259361). Note: nearly all actives have a fitted effect of over 35% in size. A digest of the protocol: (§3)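 Pre-formed 14-day tumor spheroids or adherent cells dosed and incubated 48 h, 37C, 5% CO2. Viability assessed by CellTiter-Glo.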
A short description of assay [8]: Identifying Small Molecule Inhibitors of Pancreatic Cancer Stem Cells (SN12C, Spheroid) (AID 1259360). To be noted: Potency: SN12C spheroid viability. Put shortly:
as §2

A short description of assay [9]: Identifying Small Molecule Inhibitors of Pancreatic Cancer Stem Cells (SN12C, Adherent) (AID 1259358).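 Note: cell survival measured after 48 h of compound exposure.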 Put shortly: as §3
Assay [10] in a line: P-glycoprotein substrates identified in KB-3-1 adenocarcinoma cell line, qHTS therapeutic library screen (AID 1346986). Note: nearly all actives have a fitted effect of over 60% in size. A digest of the protocol: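 Counter-screen: cherry-picked hits retested in the KB pair and in HEK-293 pcDNA/MDR-19 cells ± tariquidar. Primary screen used 72 h CellTiter-Glo viability in KB-3-1 and KB-8-5-11.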

Regarding `CCCNC(=O)Nc1ccc(Oc2ncnc3cc(OC)c(OC)cc23)cc1Cl`, the Potency entry in assay [1], in [2], in [3], in [4] and in [5] was “inactive” throughout.

With `C[C@@H]1COC(Nc2ccc3ncnc(Nc4ccc(OCc5nccs5)c(Cl)c4)c3c2)=N1`, the Potency in assay [1] is 3.72 µM (active); in assay [2] it was 20.9 µM (active); in assay [3], 10.5 µM (active); in assay [4], 20.9 µM (active).

In the case of `C[C@@H](Oc1cc(-n2cnc3ccc(CN4CCN(C)CC4)cc32)sc1C(N)=O)c1ccccc1C(F)(F)F`, the Potency was 0.0743 µM (active) in [1], 0.0743 µM (active) in assay [2], 0.0743 µM (active) in assay [3] and 0.059 µM (active) in [5]. Moreover, the Potency entry in [6] was “inactive”. Moreover, the IC50 (viability decrease) in assay [7] was 0.0187 µM (active).

On to `CC(C)=CCCC(C)=CCCC(C)=CCSc1ccccc1C(=O)O`, for which the Potency was 2.35 µM (active) in [1], 2.64 µM (active) in [2], 1.87 µM (active) in [3] and 1.32 µM (active) in assay [4]. The Potency entry in assay [8] is “inactive”.

Consider `Cn1cc(-c2ccncc2)c(-c2ccc(OCc3ccc4ccccc4n3)cc2)n1`, for which the Potency in assay [1] is 16.6 µM (active); in [2], 20.9 µM (active); in assay [3], 16.6 µM (active); in [4], 20.6 µM (active). Further, in assay [5], the Potency result was “inactive”.

For `Cn1c2cc(S(C)=O)sc2c2cnn(Cc3cccc(N)c3)c(=O)c21` (stereo not drawn), the Potency entry in [1], in [2], in [3], in assay [9], in assay [8] and in assay [4] was “inactive” throughout. Also, the Potency result in assay [5] was “inactive”. Further, the IC50 (viability decrease) result in assay [7] was “inactive”.

Take `CC(O)C1C(=O)N2C(C(=O)O)=C(SC3CNC(C(=O)N(C)C)C3)C(C)C12` (stereo not drawn): the Potency result in assay [1], in assay [2], in assay [3], in [10] and in [5] was “inactive” each time.
